# From the OligoGym collection
# Molecular target: DGKH
# Experiment: pooled miR-30 sensor sort-seq; sequence = guide strand
# Conditions: shRNA
# Note: reference of the scale not given here.
row,Sequence,sensor-assay potency score (higher = more potent)
1,TTTCTTTAAACTATTTGCCCGC,-0.524
2,TGAACTTGTCTTCTGCTTCTGA,0.759
3,TTGAATTTACACACTTCGCAGG,-0.529
4,TAGAGGACTAACACAGAACGAA,-0.365
5,TAACATTTTGTTGATAATCGAA,-0.475
6,TATGTCATTATACTCCACCTGT,-0.182
7,TTCATCTTCTATAATGTCCTTC,0.785
8,TTGCTCTACAGAAACCATCGGA,0.0953
9,TACAGTTTCACATAGCGTCTTG,-0.34
10,TTGTTGATAATCGAACTCCCAG,-0.448
11,TAAATCAAACACCTGAGCCGGA,0.112
12,TTTACCAGAATCACACTTCTGC,0.827

# Molecular target: DHCR7
# Experiment: as above
# Conditions: shRNA
row,Sequence,sensor-assay potency score (higher = more potent)
1,TTGACCATGGCGAAGGTGGAGA,-0.859
2,TTGCCTGTGAATTTGCAGTCTC,-0.449
3,TTGAAGAACAGCTTGAAGTCAA,0.748
4,TTAAACTCGATGCCCATCATGT,-0.575
5,ATGGTCTTCAGGTACCAGGTTT,-0.879
6,TACTTGTTCACAACCCCTGCAG,-0.0403
7,TGAATTTGCAGTCTCTGGCGCT,0.0615
8,TAGTTGTAAAAGAAATTGCCTG,-0.825
9,TTGTAAAAGAAATTGCCTGTGA,0.127
10,TAGGAAGATGACGCTCGCCAGT,-1.46
11,TAGATGATGTAGAAGTAGGGCA,0.47
12,TCAATGGTCTTCAGGTACCAGG,-1.35
13,TACAGAAGCACCTGGAAGGTGA,0.0614
